Rows were chosen to be rich in hits. Some 2.8% of all compounds tested hit in one or more screens of this group.
Rev-erbA mod = modulates human Rev-erb alpha binding to DNA | P20393 | Rev-erbα–FITC-DNA binding, fluorescence polarization, 90 min | activity, % at 10 µM | actives 0.79% (n = 370,000);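 active = activity above about 14%, limit read from the data; passing the limit was not always enough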;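 also: 0% = DMSO wells with 35 nM protein and 100% = DMSO wells with 750 nM protein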
Target sequence (P20393 whole entry, looked up): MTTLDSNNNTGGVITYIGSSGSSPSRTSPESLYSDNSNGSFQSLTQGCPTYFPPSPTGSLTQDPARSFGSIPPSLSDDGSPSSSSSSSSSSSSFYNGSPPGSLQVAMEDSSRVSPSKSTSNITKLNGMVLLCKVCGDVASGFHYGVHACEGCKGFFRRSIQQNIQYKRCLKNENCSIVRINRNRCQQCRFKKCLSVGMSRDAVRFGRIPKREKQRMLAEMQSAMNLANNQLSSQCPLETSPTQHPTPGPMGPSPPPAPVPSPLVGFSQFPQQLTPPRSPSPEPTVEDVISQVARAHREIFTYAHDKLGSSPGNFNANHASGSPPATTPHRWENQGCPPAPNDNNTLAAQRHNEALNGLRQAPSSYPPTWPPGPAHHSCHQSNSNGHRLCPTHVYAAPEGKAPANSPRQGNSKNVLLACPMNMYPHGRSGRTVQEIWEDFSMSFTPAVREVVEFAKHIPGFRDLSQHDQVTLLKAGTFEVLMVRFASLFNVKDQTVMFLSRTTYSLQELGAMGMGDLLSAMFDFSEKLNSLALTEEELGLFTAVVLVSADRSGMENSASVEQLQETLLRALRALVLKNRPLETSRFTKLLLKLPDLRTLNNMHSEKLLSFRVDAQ
PP5 primary = inhibitors of human protein phosphatase 5 (PP5) | purified PP5c, OMFP substrate fluorescence | inhibition, % at 6.7 µM | actives 0.18% (n = 320,000) | AID 1987;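 active = inhibition above the campaign's mean inhibition across all tested compounds plus 3 SD, cut at about 9.5% in these data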;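 also: 0% = DMSO only and 100% = 100 µM cantharidin control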
proKLK7 act = activators of human kallikrein-7 zymogen. P49862. purified proKLK7, EDANS-DABCYL substrate fluorescence; 100% is mature enzyme control, 0% vehicle. activation, % at 7 µM. actives 0.9% (n = 370,000). AID 652039;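 active = activation above the mean of all tested compounds plus 3 SD, computed per campaign excluding outliers beyond control limits, cut at about 13% in these data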
PG9 binder = PG9 antibody binding by small molecule; TR-FRET gp120-PG9 antibody binding; inhibition, % at 6.7 µM; actives 0.43% (n = 360,000); in the data active = inhibition above about 8.5%
JMJD2C inh = blocks human GASC-1 demethylase activity. Q9H3R0. GST-JMJD2C(1-420) H3K9me3 demethylation, DELFIA europium. inhibition, % at 2.35 µM. actives 0.069% (n = 330,000). AID 2099;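 active = more than half of a compound's replicate wells show inhibition beyond 50%, single wells judged on their own value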;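 also: signal counts dimethyl H3K9 product captured on neutravidin plate; 0% = median of DMSO wells and 100% = 0.3 times that DMSO median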
PP1 counter = blocks human PP1-alpha phosphatase, a PP5 counter-screen. P62136. purified PP1alpha, OMFP fluorescence. inhibition, % at 6.7 µM. actives 0.9% (n = 320,000). AID 2235;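 active = inhibition above the mean inhibition of all tested compounds plus 3 SD, computed separately for each screening campaign, cut at about 15% in these data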
PP5 conf = confirmation of human PP5 phosphatase inhibitors | shares compounds with PP5 primary | Purified PP5, fluorogenic phosphatase substrate, fluorescence | inhibition, % at 6.7 µM | actives 22% (n = 460); in the data active = inhibition above about 9.5%
PP1 counter 3x = inhibits human PP1 phosphatase in PP5 counter-screen; PP1 enzyme, fluorescent phosphatase substrate; shares compounds with PP5 primary; actives 4% (n = 460); inhibition, % at 6.7 µM; AID 2355; in the data active = inhibition above about 16%
Active calls of the source: *; · = not tested or not shown.

SMILES	Rev-erbA mod	PP5 primary	proKLK7 act	PG9 binder	JMJD2C inh	PP1 counter	PP5 conf	PP1 counter 3x
Cc1ccc(CN2CCCCC(NC(=O)c3cccc(F)c3)C2=O)cc1 (stereo not drawn)	1	·	0	·	·	·	·	·
CCOC(=O)CN1CCc2c(C)nc3c(-c4ccc(OC)c(OC)c4)cnn3c21	-3	12*	2	-13	4	3	-1	-1
NC(=O)c1ccc(C(F)(F)F)n(Cc2ccc(Cl)cc2)c1=O	2	9.9*	1	1	-5	6	1	2
CCCOC(=O)c1ccc(Oc2c(-c3ccc(O)cc3O)n[nH]c2C)cc1	0	16*	0	1	-25	1	4	6
CCN(C)C(=O)CN1C(=O)C2CCCCN2C(=O)c2ccccc21 (stereo not drawn)	4	·	0	·	·	·	·	·
CC(=O)Nc1cccc(-c2cc(C(C)=O)c3n(c2=O)CCC3)c1	0	·	0	·	·	·	·	·
COc1cc(OC)c(C2C(C(=O)Nc3ccc(C)cc3C)=C(C)Nc3ncnn32)cc1OC (stereo not drawn)	-4	15*	-1	-3	8	2	-3	-3
Cc1ccc2nc(Cl)c(C3CC(c4cccs4)=NN3C(=O)CCC(=O)O)cc2c1 (stereo not drawn)	-2	2	0	-3	5	-3	·	·
CN1CC=C2C(C#N)=C(N)C(C#N)(C#N)C(CCc3ccccc3)C2C1 (stereo not drawn)	·	0	·	·	2	0	·	·
C#CCNC(=O)C[C@H]1C[C@@]2(C(=O)OC)C(=C[C@H](C(C)(C)C)O[C@@H]2C)N(Cc2ccccc2)C1=O	0	·	0	1	·	·	·	·
COc1ccc(-c2cc(C(=O)NCC3CCCO3)on2)cc1OC (stereo not drawn)	0	-1	-1	-1	7	-4	·	·
CC1CC(C)CN(C(=O)c2ccc3c(=O)n(Cc4ccc5c(c4)OCO5)c(=S)[nH]c3c2)C1 (stereo not drawn)	0	11*	1	0	4	14	2	4
O=C(Cn1c(NCCO)nc2ccccc21)c1ccco1	-7	10*	0	-1	3	-5	-5	-4
Cc1ccccc1C(=O)NNC(=S)NC(=O)c1ccc(Cl)cc1Cl	-2	1	0	2	-2	4	·	·
O=C(O)C1C2C=CC(O2)C1C(=O)Nc1ccc2c(c1)OCCO2 (stereo not drawn)	·	15*	·	·	10	7	1	10
COc1ccc(OC)c2sc(N(CCN(C)C)C(=O)c3cc(Cl)sc3Cl)nc12	-2	11*	0	-1	7	0	0	0
CC(=O)C1=C(C)N(Cc2ccc(F)cc2)C(=S)NC1c1ccc(Br)cc1 (stereo not drawn)	11	·	0	-3	·	·	·	·
CCCSc1nsc(NC(=O)Nc2ccc(F)cc2F)n1	0	10*	0	-2	-1	7	-2	1
CC(C)OC(=O)c1cc(NC(=O)C2C3C=CC(O3)C2C(=O)O)cc(C(=O)OC(C)C)c1 (stereo not drawn)	2	31*	4	2	2	8	-4	3
COc1ccc(C(=O)NNC(=O)CCc2ccccc2OC)cc1	8	16*	0	-2	0	-4	-4	-3
O=C1c2cccc3cccc(c23)C(=O)N1CCO	2	·	2	0	·	·	·	·
CCSc1nc2ccccc2c(=O)n1CCc1ccc(OC)c(OC)c1	2	10*	1	-2	43	-3	-1	0
CCn1c(NC(=O)c2ccco2)c(-c2ccccc2Cl)c(=O)c2ccccc21	2	12*	-1	0	-1	-1	-8	-5
O=C(NNc1cc(N2CCCC2)nc(N2CCCC2)n1)c1ccc([N+](=O)[O-])cc1	-1	11*	-1	-2	-34	4	34*	4
CCOc1ccc(-c2n[nH]c(C)c2Oc2ccccc2OC)c(O)c1	4	11*	0	-2	-25	4	6	4
SMILES	Rev-erbA mod	PP5 primary	proKLK7 act	PG9 binder	JMJD2C inh	PP1 counter	PP5 conf	PP1 counter 3x
CN1C=CC=C/C1=C1\SC(=S)N(C2CCCCC2)C1=O	2	9.7*	0	-1	19	1	-1	-1
CN(C)c1nc(SCCOC(=O)COc2ccc(Cl)cc2Cl)nc(N(C)C)n1	8	11*	0	1	-3	-2	-3	-2
O=C(O)C1C2C=CC(O2)C1C(=O)Nc1ccc(S(=O)(=O)N2CCc3ccccc32)cc1 (stereo not drawn)	0	17*	0	-2	11	3	3	3
C=CCCC[C@H]1OC(=O)[C@H](C)NC(=O)[C@H](C(C)C)NC(=O)[C@@H]2CCCN2C(=O)[C@H](Cc2ccccc2)OC(=O)[C@@H](C(C)C)N(C)C(=O)[C@H](C(C)C)NC(=O)C1(C)C	-4	·	1	0	·	·	·	·
CC(=O)N1CCN(c2ccc(N3CCN(C(C)=O)[C@@H](C)C3)c(C)c2)[C@@H](C)C1	-5	·	0	-3	·	·	·	·
NC[C@H]1O[C@H](O[C@H]2[C@H](O)[C@@H](O[C@H]3O[C@H](CO)[C@@H](O)[C@H](N)[C@H]3O)[C@H](N)C[C@@H]2N)[C@H](N)[C@@H](O)[C@@H]1O	-6	·	·	·	·	·	·	·
Cc1cc(C)c(C#N)c(SCC(=O)OC2CCCCC2)n1	2	1	3	0	-16	-3	·	·
CCn1c(=O)c([N+](=O)[O-])c(N2CCN(Cc3ccc4c(c3)OCO4)CC2)c2ccccc21	0	10*	-1	-1	-1	-2	-4	-2
COc1ccccc1N1CCN(c2nc(C)nc3c2oc2ccccc23)CC1	0	10*	0	-1	-3	1	1	0
COc1ccc(-c2nc(NC(=O)c3ccc(OCC(=O)N4CCOCC4)c(OC)c3)sc2C)cc1	-1	2	0	-1	-3	2	·	·
CN1OC[C@@H]2CN[C@H](c3ccc(N4CCCCC4)cc3)C[C@@H]21	-4	·	1	-1	·	·	·	·
COc1ccc(/C=C/C(=O)OCC(=O)Nc2nnc(-c3ccccc3)o2)c(OC)c1	1	·	2	0	·	·	·	·
Cc1cccc(N2C(=O)C(O)=C(C(=O)c3cccs3)C2c2ccccc2)n1 (stereo not drawn)	-2	-2	0	3	-1	4	·	·
CNc1nc(N)c([N+](=O)[O-])c(Nc2cccc(Br)c2)n1	-2	·	·	·	·	·	·	·

Source: PubChem BioAssay (several laboratories)
